# Measurements from PubChem BioAssay AID686979 (National Center for Advancing Translational Sciences (NCATS), 2013).
# The whole screen tested about 420,000 compounds, of which about 50,000 (12%) were called active. Inconclusive results (about 26%) are left out. Calls come from the whole dose curve; as a rule, active = well fitted inhibition curve with a large enough effect; inconclusive = small, poorly fitted or top-dose-only effect; inactive = flat fitted curve, though single readings scatter. The entries come from a sample that favours actives as a whole.
# Assay: qHTS for Inhibitors of human tyrosyl-DNA phosphodiesterase 1 (TDP1): qHTS in cells in presence of CPT; note: nearly all actives have a fitted effect of over 55% in size
# Conditions: chicken DT40 Tdp1-/-;hTDP1 cells + 20 nM CPT, ATP luminescence, 48 h; series mostly up to 46.2 µM; activity change, negative = growth inhibition: at the top concentration
# How it was run: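 Chicken DT40 Tdp1-/- cells stably complemented with human TDP1 were seeded at 400 cells/well in medium containing 20 nM camptothecin, exposed to pin-transferred compounds, and grown at 37 °C for at least 48 hr. Viability was read as ATP luminescence.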
# % is set by controls: 0 for no effect and ±100 for the full control effect; potency is the fitted concentration of half-maximal effect.
Structure (SMILES),"activity change, negative = growth inhibition",Potency
CSCCC(NC(=O)c1ccc(Cl)cc1Cl)C(=O)NNC(=O)c1csc(N2CCOCC2)n1 (stereo not given),4.89% (inactive),
COc1ccc(-n2nc3c(N4CCC(C(=O)NCc5ccccc5)CC4)nnc(C)c3c2C)cc1,-21.8% (inactive),
O=C(NCc1cccnc1)Nc1ccccc1F,-2.51% (inactive),
O=C(COc1ccc(Cl)cc1)Nc1ccc(-c2nc3cc(Cl)ccc3o2)c(O)c1,-16.9% (inactive),
Cc1ccnc(NS(=O)(=O)c2ccc(NC(=O)c3ccc(S(=O)(=O)N(C)C)cc3)cc2)n1,-11.2% (inactive),
COc1ccc(NC(=O)c2sc(N)nc2-c2ccccc2)cc1,-14.4% (inactive),
CC(C)(C)OC(=O)N/N=C/c1ccc(C(=O)O)cc1,5.2% (inactive),
O=C(c1ccc(F)cc1)c1cn(Cc2ccc(F)cc2)c2cc3c(cc2c1=O)OCCO3,-15.9% (inactive),
Cc1ccc(CNC(=O)[C@@H](NC(=O)Cc2ccccc2)C(C)C)cc1,-11.3% (inactive),
O=C(c1ccc(Cl)c(S(=O)(=O)N2CCCCC2)c1)N1CCCCCC1,-26.3% (inactive),
CCC(C)(C)NC(=O)C1c2ccccc2Oc2ccccc21,1.24% (inactive),
COc1cc(C)ccc1OCCSc1nc2ccc(NC(=O)c3ccc(C)cc3)cc2s1,-27.4% (inactive),
CC(C)CCNC(=O)c1cccnc1Sc1ccccc1,7.04% (inactive),
O=C(C1CCCO1)N1CCN(S(=O)(=O)c2ccc(Br)cc2)CC1 (stereo not given),-5.03% (inactive),
CCOc1ccc(C(=O)c2cn(Cc3ccccc3OC)c3ccc(F)cc3c2=O)cc1,,16.4 µM (active)
CCCOC(=O)Cc1c(O)c2ccccc2[nH]c1=O,-11.3% (inactive),
O=C1NC[C@H](CCCCN2C[C@H](Cc3ccc(O)cc3)N(CC3CCCCC3)C(=O)C2=O)N(CCc2ccccc2)C1=O,-7.53% (inactive),
CCCC[C@@H]1CN=C(N)N1CCCC,,9.2 µM (active)
O=C(c1cnccn1)N1CCC2(CCCN(Cc3ccccc3)C2)CC1,20.2% (inactive),
c1csc(-c2cn3c(n2)SCC3)c1,,inactive
CCc1c(C)nc2cc(C)[nH]n2c1=O,-3.18% (inactive),
COc1ccc(C(=O)CCc2ccccc2O)c(OC)c1,5.83% (inactive),
CCOC(=O)NC(=O)C(=CNc1cccc(OC)c1)C(=O)NC(=O)OCC,1.35% (inactive),
CC(C)(C)c1ccc(C(=O)NCC(c2ccco2)S(=O)(=O)c2ccc(F)cc2)cc1 (stereo not given),,20.6 µM (active)
Cc1csc(NCC(=O)c2c[nH]c3ccccc23)n1,12.2% (inactive),
Cc1ccccc1C(=O)Nc1ccccc1Sc1ccccc1,5.44% (inactive),
CCCc1nn2c(=O)cc(COC(=O)c3ccc(NC(=O)C(C)Oc4ccccc4)cc3)nc2s1 (stereo not given),-4.78% (inactive),

Structure (SMILES),"activity change, negative = growth inhibition",Potency
CCc1nc2ccc(C(=O)NC3CCN(Cc4ccccc4)CC3)cn2c1N(C)CCN1CCOCC1,-5.59% (inactive),
COc1ccc(OCC(=O)Nc2ccc(NC(=O)c3ccco3)c(C)c2)cc1,-2.05% (inactive),
CC1(C)CC(=O)c2cnc3nc4ccccc4n3c2C1,-28.7% (inactive),
O=C(NC1CC1)C(Cc1ccccc1)NS(=O)(=O)c1ccccc1F (stereo not given),,16.4 µM (active)
Cc1ccc(OCC(=O)Nc2ccc3oc(=O)ccc3c2)cc1C,-0.987% (inactive),
C[C@H](CO)N1C[C@H](C)[C@H](CN(C)C(=O)c2ccncc2)OCc2ccccc2-c2c(n(C)c3ccccc23)C1=O,-22.7% (inactive),
CNC(=O)c1cccc2nc3ccccc3nc12,6.51% (inactive),
COc1ccc(NC(=O)C(CC(C)C)NC(=O)C2CCC(C)CC2)cc1 (stereo not given),-10.8% (inactive),
Cc1ccccc1CSc1nc(-c2ccccc2)nc2c1Cc1c(CO)cnc(C)c1O2,6.78% (inactive),
CCCN1CCN(CCCNC(=O)c2cnn(-c3ccc(C)cc3)c2-n2cccc2)CC1,-24% (inactive),
N#C/C=C(/c1ccc(F)cc1)N1CCOCC1,-2.86% (inactive),
O=C(Nc1ccc([N+](=O)[O-])cc1)C1(c2ccccc2)CCOCC1,-26.7% (inactive),
Cc1cc(-c2n[nH]c(=S)n2-c2ccc(C)c(C)c2)no1,-11.6% (inactive),
O=c1[nH]c(CCl)nc2cc(-c3ccc(Cl)cc3)sc12,,5.17 µM (active)
CCN(CC)C(=O)CSc1nc2ccccc2n1CC(=O)N1CCN(c2ccccc2OC)CC1,-26.7% (inactive),
Cc1nn(-c2ccccc2)c(C)c1/C=N/NC(=O)CSc1nc2ccccc2c(=O)n1-c1ccccc1,,16.4 µM (active)
S=C1SCN(CCN2CCOCC2)CN1Cc1ccccc1,,5.01 µM (active)
CCC(C)C1(C2CCCC2)NC(=O)NC1=O (stereo not given),-0.666% (inactive),
Cc1ccc(C2=NN(C)c3nc4ccccc4n3C2)cc1,,18.4 µM (active)
CCC(CC)NC(=O)CSc1nnc(-c2c[nH]c3ccccc23)o1,-16.9% (inactive),
COc1ccc(-c2ccc(CCC(=O)O)n2-c2ccc(O)cc2)cc1,-13.8% (inactive),
COCCNC(=O)C1CCCN(Cc2ccccc2Cl)CC1 (stereo not given),-11% (inactive),
CC(C)Oc1c(Br)cc(Br)cc1/C=N/NC(N)=S,,16.4 µM (active)
O=C(COC(=O)c1n[nH]c2ccccc12)NCc1ccccc1,-13.9% (inactive),
COc1cc(C(=O)NCc2nnc(SCC(=O)c3ccc(Cl)cc3)o2)cc(OC)c1OC,-18.9% (inactive),
O=C(CSc1nnc(-c2ccco2)n1Cc1ccccc1)NC(=O)NCc1ccco1,-15.2% (inactive),
COc1cc(C(=O)Nc2ncccc2C)ccc1OCC(=O)N1CCOCC1,-0.766% (inactive),

Structure (SMILES),"activity change, negative = growth inhibition",Potency
CCc1noc(C)c1C(=O)N1CCCSC1=Nc1ccccc1OC,-7.02% (inactive),
O=C(NN1C(=O)C2C3C=CC(C4CC34)C2C1=O)c1ccc(Cl)cc1 (stereo not given),-0.451% (inactive),
COc1ccccc1NC(=O)[C@H](COCc1ccccc1)NC(=O)OC(C)(C)C,,23.1 µM (active)
COc1ccc(C(=O)N2CCC(C(=O)Nc3ccc(C)cc3)CC2)cc1,,18.4 µM (active)
Cc1ccc(CNC(=O)Nc2nnc([C@H]3C[C@H](O)[C@@H](CO)O3)s2)cc1,1.01% (inactive),
CC1CN(Cc2nc3c(c(=O)n(C)c(=O)n3C)n2Cc2cccc(Cl)c2)CC(C)O1 (stereo not given),-16.9% (inactive),
CCCN1C2CCCC1CC(NC(=O)c1cccc(OC)c1)C2 (stereo not given),-5.4% (inactive),
CCOCc1nnc(NC(=O)CCC2CCCCC2)s1,-7.37% (inactive),
O=C(O)c1ccccc1-c1ccccc1C(=O)NCc1cccnc1,10.1% (inactive),
CCN(CCCNC(=O)Cn1ncc2c([nH]c3ccccc32)c1=O)c1cccc(C)c1,-3.13% (inactive),
Cn1cc(CN2CCCC(CO)C2)c(-c2ccc(Oc3ccccc3)cc2)n1 (stereo not given),-29.3% (inactive),
Cc1ccc(NS(=O)(=O)c2cn(C)c(=O)n(C)c2=O)c(C)c1,-5.84% (inactive),
COc1ccc2oc(=O)c(C(=O)N3CCN(c4ccccc4F)CC3)cc2c1,-26.6% (inactive),
O=C(OCC(=O)N1CCCC1)c1ccc(Cl)nc1,-5.05% (inactive),
CC(=O)Nc1ccc(N2C(=O)C3C4C=CC(CC4)C3C2=O)cc1 (stereo not given),-1.89% (inactive),
O=C(Nc1ccccc1C(=O)Nc1ccncc1)c1ccc([N+](=O)[O-])cc1,-1.72% (inactive),
O=C(OC12CC3CC(CC(C3)C1)C2)c1ccc(NCc2cc(O)ccc2O)cc1,,2.06 µM (active)
CC(NC(=O)c1cc(Sc2ccc(F)cc2F)nc2ccccc12)c1ccccc1 (stereo not given),,13 µM (active)
CCOc1ccc(C2/C(=C(/O)c3ccc4c(c3)CC(C)O4)C(=O)C(=O)N2CCCn2ccnc2)cc1 (stereo not given),-13.3% (inactive),
COc1ccc(CCNC(=O)COC(=O)C2CCCCC2)cc1,-9% (inactive),
CC(Sc1nnc(CNC(=O)c2ccccc2F)n1C)C(=O)Nc1nccs1 (stereo not given),-16.6% (inactive),
Cc1ccc(S(=O)(=O)Nc2ccccc2CNc2c(C)n(C)n(-c3ccccc3)c2=O)cc1,0.158% (inactive),
CCOC(=O)c1cccc(NS(=O)(=O)c2cn(C)c(C)n2)c1,-13.1% (inactive),
Cc1cc(C)n(CCC(=O)N2CCN(S(=O)(=O)c3ccc(C)c(C)c3)CC2)n1,6.16% (inactive),
COc1ccc(C)cc1S(=O)(=O)Nc1cccc(Cl)c1Cl,-10.9% (inactive),
Cc1ccc(CN2CCN(/N=C/c3cccnc3)CC2)c(C)c1,5.42% (inactive),
S=C(Nc1cccc(Br)c1)N1CCn2cccc2C1c1cccnc1 (stereo not given),-26.3% (inactive),

Structure (SMILES),"activity change, negative = growth inhibition",Potency
O=C(Nc1nc(-c2ccc3c(c2)OCO3)cs1)c1ccncc1,,14.6 µM (active)
COc1cccc(/C=C/C(=O)OCC(=O)N2CCN(c3ccccc3)CC2)c1,-21.8% (inactive),
O=C(CCN1C(=O)C2C3CCC(C3)C2C1=O)Nc1ccc(Cl)cc1Cl (stereo not given),1.93% (inactive),
Cc1cccc(-n2c(Cc3cc(=O)[nH]c(=O)[nH]3)nnc2SCC(=O)Nc2cccc(C(F)(F)F)c2)c1,-2.7% (inactive),
COc1ccc(CCN2CNc3c(c(=O)n(C)c(=O)n3C)C2)cc1OC,-7.71% (inactive),
COc1ccc(-n2c(C)cc(C(=O)CSc3nnc(-c4cccs4)o3)c2C)cc1,,16.4 µM (active)
CCOc1ccc(-n2c(O)c(/C=N/Nc3nnc(C)c(=O)[nH]3)c3ccccc3c2=O)cc1,,0.651 µM (active)
C=CCn1c(CCc2ccc(OC(C)C)cc2)n[nH]c1=S,-29.5% (inactive),
Cc1ccc2c(C(=O)CN3CCCC3)c(C)[nH]c2c1,-19.6% (inactive),
Cc1oc(-c2cccc(NC(=O)c3ccccc3)c2)nc1CNC(=O)c1cnc2ccccn2c1=O,2.06% (inactive),
Cc1cccc(NC(=O)CSCC(=O)Nc2nnc(C3CC3)s2)c1,2.73% (inactive),
N#Cc1cccc(Nc2c3c(nc4ccccc24)CCCC3)c1,,18.4 µM (active)
[O-][n+]1ccc(OCc2ccccc2)cc1,-4.31% (inactive),
COc1ccccc1CNc1ncncc1-c1cccc(NS(C)(=O)=O)c1,-0.692% (inactive),
O=C(CCc1cn(Cc2ccc(F)cc2)c2ccccc12)NC1CCCCC1,-10.8% (inactive),
COc1ccc(CCNc2nc3ccc(C)cc3n3cnnc23)cc1OC,,14.6 µM (active)
C=CC[C@@H](CC(=O)N[C@H](CO)Cc1ccccc1)C(=O)N[C@@H](COC(=O)[C@@H](CC=C)Cc1ccc(F)cc1)Cc1c[nH]c2ccccc12,,16.4 µM (active)
COCCn1c(N)c(NCc2ccccc2)c(=O)[nH]c1=O,-27.3% (inactive),
CC(=O)NC1CCN(CC(=O)Nc2nccs2)CC1,13.2% (inactive),
CCOc1ccc(CC(=O)NC2CCN(Cc3ccccc3)CC2)cc1,-11.6% (inactive),
Cc1ccc(N2C(=O)C3C4C=CC(CC4)C3C2=O)cc1Br (stereo not given),18.5% (inactive),
N#CC1=C(N)OC2=C(C(=O)CCC2)C1C1CC=CCC1 (stereo not given),-5.51% (inactive),
Cc1ccc(Cn2cc(C(=O)NN)c(=O)c3ccc(F)cc32)cc1,-22.5% (inactive),
CCC(=O)N1CCCc2ccccc21,7.34% (inactive),
